TbHK1 inh = T. brucei hexokinase 1 inhibition; hit rate 0.11% among 220,000; recombinant TbHK1, G6PDH-coupled NADH A340; inhibition, % at 10 µM; AID 1430;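 active = inhibition of 50% or more in the single-dose primary screen; inactive = inhibition below 50%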
ROMK primary = human ROMK K+ channel modulation, primary screen; Tet-inducible ROMK, thallium flux fluorescence; actives lie on both sides; B-score at 10 µM; hit rate 2% among 130,000; AID 1918;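 active = signal ratio slope over the read window, or its plate-corrected B-score, at least 3 SD from the plate mean, either direction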;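 also: B-score of the F/F0 ratio slope over 7 to 12 s after thallium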
Target sequence (P48048 whole entry, looked up): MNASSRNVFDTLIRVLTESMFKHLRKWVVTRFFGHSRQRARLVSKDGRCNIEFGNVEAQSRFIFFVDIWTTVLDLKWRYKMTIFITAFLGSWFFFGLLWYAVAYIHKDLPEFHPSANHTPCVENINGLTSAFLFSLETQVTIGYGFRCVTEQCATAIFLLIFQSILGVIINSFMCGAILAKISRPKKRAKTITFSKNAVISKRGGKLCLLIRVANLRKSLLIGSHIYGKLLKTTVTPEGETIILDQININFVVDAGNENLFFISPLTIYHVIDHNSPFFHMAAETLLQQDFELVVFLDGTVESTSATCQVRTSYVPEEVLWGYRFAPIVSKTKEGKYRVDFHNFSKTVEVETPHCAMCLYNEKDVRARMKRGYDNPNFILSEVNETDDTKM
Insulin prom up = MIN6 insulin promoter up-regulation. MIN6 insulin promoter-GFP reporter, high-content imaging; active compounds read high. z-score at 5 µM. hit rate 0.3% among 190,000. AID 1625;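 active = z-score above 3 at 5 µM with at least 500 cells counted in the well; inconclusive = wells under 500 cells, flagged as cytotoxic or low count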
Insulin prom inh = TRM-6 insulin promoter activity inhibition | TRM-6 cells (human fetal islet line), insulin promoter-eGFP reporter, imaging; reporter expression induced with tamoxifen | inhibition, % at 2 µM | hit rate 0.9% among 130,000 | AID 1273;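 active = inhibition above the mean plus 3 SD, with well images judged a real hit on visual review, cut at about 60% in these data, passing the limit was not always enough; inconclusive = inhibition over the cutoff but images rejected on review; inactive = inhibition not above the cutoff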
HSV augment = increases HSV replication in cells | hit rate 0.005% among 220,000 | maximum fold increase | HSV replication augmentation in cells, fold increase; in the data active = maximum fold increase above about 1.5; inconclusive = no clear call, values can overlap the other calls; tested in PC3 cells
ROMK hit retest = human ROMK channel modulation, retest confirmation | normalized thallium flux (F/F0 slope) at 10 µM | ROMK thallium flux, fluorescence ratio; active compounds read low | shares compounds with ROMK primary | hit rate 54% among 3,000;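 active = Flux at 10 µM at least 3 SD below or above vehicle control mean in one or both replicates; inconclusive = no clear call, values can overlap the other calls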
* hit, by the source's call; i = inactive; ? = inconclusive; · = not tested or not shown. The sample as a whole holds a higher share of hits than the screen did.

SMILES	TbHK1 inh	ROMK primary	Insulin prom up	Insulin prom inh	HSV augment	ROMK hit retest
Cc1ccc(C2(CCNS(=O)(=O)c3ccc(C)cc3)CCOC(C(C)C)C2)cc1 (stereo not given)	-8	·	-0.53	·	i	0.061*
COCCNC(=O)/C(C#N)=C/c1ccc(O)cc1	-40	·	0.72	·	i	·
Cc1ccc(-n2c(SC3CCOC3=O)nc3ccccc3c2=O)cc1 (stereo not given)	9	0.24	-0.78	·	i	·
O=C1NC(=O)/C(=C/c2ccc(N3CCOCC3)o2)N1	-12	·	0.42	·	i	·
CCOC(=O)CSc1nc2c(sc3ccccc32)c(=O)n1CCCN1CCOCC1	-16	-0.63	0.01	3	i	·
Cc1ccc(-c2cc(C(F)F)n3ncc(C(=O)N4CCN5CCCC5C4)c3n2)cc1 (stereo not given)	-17	·	-0.96	-7	i	·
O=C1CCCCC1C(O)c1ccc(Cl)cc1 (stereo not given)	5	·	-0.3	·	i	·
Fc1ccc(CO/N=C2\CCCc3nonc32)cc1	-7	-1.9	0.26	·	i	·
O=C(O)c1ccc(-c2nc(-c3ccc(Cl)c(Cl)c3)cs2)cc1	-2	3.1*	-0.34	-107	i	0.082
CCCC(=O)Nc1ccc2c(c1)nc1n2CCN(C2CCCCC2)C1	0	-2.2	-1.1	7	i	·
Cn1nnnc1SCc1ccc(C(=O)Nc2nccs2)cc1	-9	·	0.53	·	i	·
Cc1cc(N2CCN(C(c3ccccc3)c3ccccc3)CC2)n2ncnc2n1	-13	1.5*	1.1	13	i	?
Cc1cccc2nc(COc3ccc(Cl)c4cccnc34)cn12	3	-1.1	-1	-14	i	·
O=C1c2[nH]nc(-c3ccccc3O)c2C(c2cccc(Cl)c2)N1CC1CCCO1 (stereo not given)	1	-2.4*	-0.53	·	·	0.052*
CCC1Oc2ccc(C)cc2N(CC(=O)N(Cc2ccc(C)o2)C2CCCC2)C1=O (stereo not given)	-2	-4.3*	·	-256	·	0.065*
Fc1cc(NCc2ccccc2)nc(NCc2ccccc2)n1	-1	-5.8*	-0.18	7	i	0.05*
Cc1ccc(C(=O)O/N=C/C2=C(Cl)c3ccccc3CC2)cc1	20	·	·	-157	i	·
CCN1/C(=C/C(C)=C/c2sc3ccccc3[n+]2CC)Sc2ccccc21	4	-1.2	-3.5	i	i	·
N#C/C(=C\c1ccc(N2CCOCC2)o1)C(=O)NCC1CCCO1 (stereo not given)	0	-4.2*	0.95	·	?	0.038*
O=C(C[n+]1cc(-c2ccc(Cl)cc2)n2c1CCCCC2)c1ccccc1	6	·	-1.6	·	i	·
COc1ccccc1CNC(=O)c1cc2c(=O)[nH]c3ccccc3c2n1C	0	1	·	·	i	·
NS(=O)(=O)c1ccc(CCNC(=O)CSc2nc3ccccc3c(=O)n2CCC(=O)N2CCCCC2)cc1	-5	0.00082	0.14	21	i	·
COc1ccc(/C=C/C(=O)Nc2cccc(C(C)=O)c2)cc1	2	1.4*	-0.04	8	i	?
Cc1ccc(O)c(CO)n1	0	·	-0.71	·	i	·
CCCCCCCCCOC(=O)C[n+]1csc(CCO)c1C	9	·	-0.48	17	?	·
SMILES	TbHK1 inh	ROMK primary	Insulin prom up	Insulin prom inh	HSV augment	ROMK hit retest
CCOc1ccc(-n2c(SCC(=O)Nc3cc(C)on3)nnc2-c2c[nH]c3ccccc23)cc1	-21	4.3*	·	47	i	0.073
COc1ccc(C(=O)Nc2ccc(C(=O)NCCc3ccc(OC)c(OC)c3)cc2)cc1	-5	3.2*	-1.6	·	i	0.073
Cc1cc2nnc(SCC(=O)N3CCCCC3)n2c(N)n1	2	1.3*	0.52	·	i	0.083
Cc1ccc(C(=O)n2nc(-c3cccnc3)nc2N)cc1	-5	-0.21	·	14	i	·
O=C(OCn1nnc2ccccc2c1=O)C1COc2ccccc2O1 (stereo not given)	-9	·	0.29	·	i	·
Cc1cc(C)cc(NC(=O)N2CCCC2C(=O)Nc2ccc(-n3cnnn3)c(C)c2)c1 (stereo not given)	-2	·	0	-53	i	0.076
CCCn1c(=N)n(CC(=O)c2ccc([N+](=O)[O-])cc2)c2ccccc21	2	-4.4*	-0.73	-46	i	0.072
COc1ccccc1-c1ccc(/C=C2\C=CC(=O)O2)o1	-1	·	1.9	·	i	0.044*
COc1ccccc1/C=C(\C#N)C(=O)Nc1ccc(S(N)(=O)=O)cc1	-4	-3.3*	0.5	-28	i	0.061*

From PubChem
